Data: ChEMBL document CHEMBL4513216, “Probing the Open Global Health Chemical Diversity Library for Multistage-Active Starting Points for Next-Generation Antimalarials” (ACS Infect Dis, 2020)
Hit rate of the full screen: of about 69,000 compounds, about 8,600 (12%) showed an effect of 50% or more. For the sample, strong results were picked, then their nearest neighbours and some compounds at random.

What follows are molecules tested on Plasmodium berghei (assay: Screen against P. berghei liver stage (PbLuc), transformed with Luciferase, at 10uM). Conditions: tested at 10 uM.
Type: functional, HepG2

SMILES	INHIBITION [%]
Cn1ccnc1CN1CCN(Cc2ccc(C#N)cc2F)CC1	15.15
Cc1ncnc2c1CCN(C(=O)c1cccn1C)CC2	-0.388
CN(C)c1ccc(CC2CCN(c3cnccn3)C2)nn1 (configuration not stated)	0.696
O=S(=O)(CCN1CCN(c2ccccc2O)CC1)c1ccc(Br)cc1	18.9
CN(C)C(=O)CCC[S+]([O-])Cc1ccc(F)c(F)c1 (configuration not stated)	31.5
COc1ccc(CN(C)[C@@H]2COC[C@H]2c2ccc(F)cc2)cc1	34.3
c1ccc(Cc2nc(CNC3CCOC4(CCOCC4)C3)no2)cc1 (configuration not stated)	-40.7
CCN1CCC(N2CCC(c3nc(C)cc(C)n3)C2)CC1 (configuration not stated)	23.9
CN(Cc1cnc(N)nc1)C(=O)C1CCN(C(=O)C2CCCC2)CC1	44.3
CCC1CCCCCN1C(=O)c1nnc2ccccc2c1N (configuration not stated)	40.3
COc1ccc(CNC(=O)N2CCN(CC(O)C3CC3)CC2)cc1 (configuration not stated)	35
CCn1ccnc1C1CCN(Cc2cccc(C)n2)CC1	24.2
CCOc1cc(C)nc(N2CCN(Cc3nccn3CC)CC2)n1	50.8
Cc1ccc(N2CCC(C(O)Cc3ccccc3)CC2)nn1 (configuration not stated)	-2.97
Cc1nc(C)c(C(=O)Nc2cnn(CC(=O)NC3CCCC3)c2)s1	54.5
c1ccc(-c2nnc(CN3C[C@H]4CC[C@@H](C3)N(CC3CCC3)C4)o2)cc1	46.6

SMILES	INHIBITION [%]
Cc1nc(CN2CCN(CCOc3ccc(C(C)C)c(C)c3)CC2)no1	25.1
Cc1noc(C(C)N2CCN(CCc3ccncc3)CC2)n1 (configuration not stated)	-11.9
Cc1cc(NC(=O)C2CCN(c3ncccc3C#N)CC2)no1	50.1
O=C(C1CCCC1)N1C[C@@H](c2ccsc2)[C@@H]2CN(C3CCCC3)CC[C@@H]21	45.2
Cc1nn(C)c2nc(N(C)CC3CCN(CC(C)C)C3)sc12 (configuration not stated)	74.3
Cc1nsc(NC(=O)N2CCCCC2CCO)n1 (configuration not stated)	66.5
COc1ccc(C)cc1C(C)NS(=O)(=O)c1ccc2c(c1)CCC(=O)N2 (configuration not stated)	54.5
COCc1ccc(C(=O)N2CCC(Oc3ccccc3OC)CC2)s1	-3.83
Cc1nc(CN(Cc2ccncc2)C2CCN(C)CC2)cs1	8.46
Cn1cnc2c1CCN(Cc1nc(-c3ccco3)no1)C2	45.1
O=C(NCC1CC1)c1ccc(NC(=O)c2ccco2)cc1	-64.3
CCOCC1CN(C(=O)COc2ccccc2C)Cc2ncn(C)c21 (configuration not stated)	24.6
CC(C)Cc1nc(CCn2cncn2)n(-c2ccc3c(c2)OCCO3)n1	41.2
Cc1cnn(CCC(=O)N2CCCC(c3cc(C)[nH]n3)C2)c1 (configuration not stated)	45.7
COc1cccc2c3c(c(=O)n(C)c12)CCC(C)(C)O3	12.3
Cc1ccc(CCC(=O)N2CCn3c(nnc3C(C)C)C2)cc1Cl	8.41
